Data on 37 compounds can be found in PubChem BioAssay AID2108 (National Center for Advancing Translational Sciences (NCATS), 2009).

Results filed as inconclusive are left out. A number with no mark means an inactive call. Calls come from the whole dose curve; as a rule, active = well fitted curve in the direction sought with a large enough effect; inconclusive = small, poorly fitted or top-dose-only effect, or effect the other way, or another doubt; inactive = no such curve, though single readings can be large or run the other way.

Chain of Alpha-galactosidase A (Homo sapiens) (P06280 32-429 limits assumed): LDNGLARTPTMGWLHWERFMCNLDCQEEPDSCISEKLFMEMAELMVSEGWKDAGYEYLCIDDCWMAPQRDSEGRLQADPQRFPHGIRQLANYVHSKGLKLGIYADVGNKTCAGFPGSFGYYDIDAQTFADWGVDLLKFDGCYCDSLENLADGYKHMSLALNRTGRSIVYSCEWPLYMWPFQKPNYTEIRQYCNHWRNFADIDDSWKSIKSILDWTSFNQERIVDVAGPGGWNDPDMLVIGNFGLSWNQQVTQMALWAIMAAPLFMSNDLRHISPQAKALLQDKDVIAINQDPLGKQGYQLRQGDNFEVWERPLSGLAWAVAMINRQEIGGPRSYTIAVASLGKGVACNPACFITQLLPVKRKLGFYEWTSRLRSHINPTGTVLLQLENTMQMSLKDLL

In this assay the target is Alpha-galactosidase A (Homo sapiens) (UniProt P06280). The assay can be described thus: Confirmation of Inhibitors of Human alpha-Galactosidase Using Spleen Homogenate. Note: 0% is about no effect. The settings on record: alpha-galactosidase enzyme activity; series mostly up to 56.2 µM; activity change: at the top concentration. Summed up:
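AC50 values come from Hill-equation fits of normalised 4-methylumbelliferone fluorescence (365/440 nm, read after NaOH/glycine stop). Enzyme source: spleen homogenate; substrate 1 mM final; pH 5.0 citrate buffer; 40 min at 37C; compound titration 0.5 nM–58 uM.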
Regarding `COc1ccc(NC(=O)CC2Nc3cc(C)c(C)cc3NC2=O)c([N+](=O)[O-])c1` (configuration not stated), the “activity change” value was -2.6%.
Consider `Cc1ccc(S(=O)(=O)NC(=O)NN2CCCCCC2)cc1`, for which the “activity change” value was -0.482%.
`COc1cc([C@@H]2c3cc4c(cc3[C@@H](OC3OC5COC(C)OC5C(O)C3O)[C@H]3COC(=O)[C@H]23)OCO4)cc(OC)c1O` (some centres not stated): the “activity change” value was -6.56%.
As for `O=C(O)Cc1sc(-c2cc3ccccc3oc2=O)nc1-c1ccc(Br)cc1`, the figure is 3.08%; as for `Clc1cc2c(cc1/C=C/c1ccc3ccccc3n1)OCO2`, 9.14%.
Next, `COC(=O)c1cc(OC)c(OC)cc1NC(=O)CCCCCN1C(=O)CCC1=O`: 10.8% [at 23.6 µM].
On to `CC(=O)Nc1c(S(=O)(=O)c2ccccc2)c2nc3ccccc3nc2n1Cc1ccccc1`, for which the “activity change” value is 48.2%.
As for `O=C(O)c1cc(NCc2c(F)cccc2Cl)ccc1N1CCOCC1`, the figure is -8.02%; as for `Cc1nc(SCC(=O)N2CCN(c3ccccc3)CC2)c2oc3ccccc3c2n1`, 11.7%.
Next, `CC1=CC(=C2C=CC(=O)C=C2)C=C(C)N1C`: -1.91% [at 23.6 µM]; `COC(=O)c1cccc(S(=O)(=O)N2CCOCC2)c1`: 10.6%; `O=S(=O)(c1ccccc1)N1CCN(S(=O)(=O)c2ccccc2)CC1`: 1.73%.
Next, `COc1cc(-c2cc(N3C(=O)Nc4ccccc4N3O)n[nH]2)cc(OC)c1OC`: 6.53% [at 23.6 µM]; `O=C1NC[C@@H](Cc2cccc3ccccc23)N(CCc2cc(C(F)(F)F)cc(C(F)(F)F)c2)C1=O`: -5.01%.
For `COc1cc(/C=C/c2ccc3ccccc3n2)cc(OC)c1O`, the “activity change” value is -0.216%.
`N#Cc1c(N2CCN(c3ccc(F)cc3)CC2)nc(N)c2c(N)nc3c(c12)CC(=O)N3C1CC1`: the “activity change” value is -2.17%.
With `O=C(Nc1ccccc1)C1CCN(S(=O)(=O)c2ccccc2)CC1`, the “activity change” value is 11.6%.
Next, `Cc1cc(/C=N/NC(=O)c2ccc(O)cc2)c(C)n1C1CC1`: 1.75%; `Cc1c(Nc2c3ccccc3nc3ccccc23)c(=O)n(-c2ccccc2)n1C`: -1.1% [at 23.6 µM]; `O=C(O)c1cc(NCc2ccc3c(c2)OCO3)ccc1N1CCOCC1`: 1.85%.
For `Cn1cnc2c(NCc3ccccc3)nc(NCCO)nc21`, the “activity change” value is 4.37%.
As for `O=S(=O)(c1ccc(-c2ccccc2)cc1)N1CCOCC1`, the figure is 11.5%.
Turning to `Cc1ccc(S(=O)(=O)N2CCN(C(=O)CSc3nc4ccccc4c(=O)[nH]3)CC2)c(C)c1`, the “activity change” value was 1.9%.
As for `O=C(CCc1cccc(S(=O)(=O)N2CCOCC2)c1)NN=C1c2ccccc2-c2ccccc21`, the figure is -3.69%; as for `O=C1CC(N2CCN(c3cccc(C(F)(F)F)c3)CC2)C(=O)N1c1ccc(F)cc1` (configuration not stated), -6.67% [at 23.6 µM].
Next, `Cc1ccc(-c2nc(-c3cc4ccccc4oc3=O)sc2C)cc1`: 12.7%; `CCc1sc(-c2cc3ccc(O)cc3oc2=O)nc1-c1ccc(C)cc1`: 23.7%; `O=S(=O)(c1ccc2ccccc2c1)N1CCOCC1`: -0.447%.
Next, `C[C@H](NC(=O)/C(C#N)=C/c1ccc(O)c(O)c1)c1ccccc1`: 3.29%; `O=C(O)Cc1sc(-c2cc3ccccc3oc2=O)nc1-c1ccc(-c2ccccc2)cc1`: -0.387%; `COc1ccc2cc(C#N)c(=O)oc2c1`: -0.469%.
`COc1ccc(C(=O)N2CCn3c(C)ccc3C2C)cc1` (configuration not stated): the “activity change” value was -1.12%.
Next, `COc1ccccc1NCC(=O)n1nc(C)cc1C`: -2.77%; `C(=C/c1nccc2c1[nH]c1ccccc12)/c1ccc2c(c1)OCO2`: 23.5%; `CCOC(=O)c1c(-c2ccc(-c3ccccc3)cc2)csc1NC(=O)CCN1CCOCC1`: 6.65%.
Regarding `CC1OC(OC2C(CO)OC(OC3C(CO)OC(O)C(O)C3O)C(O)C2O)C(O)C(O)C1NC1C=C(CO)C(O)C(O)C1O` (configuration not stated), the “activity change” value was -3.24%.
`Cc1ccccc1NC(=O)CC1c2ccccc2CC(C)(C)N1C` (configuration not stated): the “activity change” value was -2.65%.
